MITF TRPM1 HTS: MITF TRPM1 promoter activation in melanoma cells. SK-MEL-5 TRPM1-promoter luciferase, 24 h; % of positive control, neutral wells = 0. activation, % at 12.5 µM. 0.75% of 300,000 active. AID 588334;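 active = mean activation of at least 80% with every replicate also reaching 80%; inconclusive = mean reaches 80% but some replicate falls short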;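 also: 0% = neutral control wells and 100% = parthenolide positive control wells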
esBAF inh: SWI/SNF esBAF complex inhibition | mouse ES cells, Bmi1-luciferase knock-in reporter, 24 h; 100% = twice the neutral-well signal | reporter increase, % at 12.5 µM | 2% of 350,000 active | AID 602393; in the data active = activation above about 40%; inconclusive = no clear call, values can overlap the other calls;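 also: 0% = median of the plate's neutral control wells and 100% = double that signal; a rise in the Bmi1 reporter signal indicates esBAF inhibition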
SMARCA2 activ: increases SMARCA2 function in MMTV reporter cells | activation, % at 9.1 µM | MG213 cells, MMTV-luciferase reporter, dexamethasone, overnight | 1% of 370,000 active; in the data active = activation above about 7.8%;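 also: 0% = vehicle wells and 100% = reference activator wells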
MLL AF4-AF9 inh: inhibitors of human MLL-AF4/AF9 interaction | AlphaScreen, biotin-AF4 peptide binding to FLAG-AF9 | inhibition, % at 10 µM | P42568 | 0.47% of 350,000 active | AID 651704;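 active = every replicate reaching a set inhibition limit, whatever the replicate mean, cut at about 25% in these data; inconclusive = mean inhibition reaches that limit but some replicates miss it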;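 also: 0% = plate neutral control median and 100% = total signal loss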
Wnt act: Wnt/beta-catenin pathway activation; Wnt/beta-catenin reporter cell assay, activator, plate reader; activation, % at 9.35 µM; 1.2% of 300,000 active; in the data active = activation above about 30%, passing the limit was not always enough; inconclusive = no clear call, values can overlap the other calls;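 also: 0% = neutral control wells and 100% = positive control wells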
FGF22 binding: FGF22 (human) thermal shift binding; Q9HCT0; recombinant FGF22 thermal shift, SYPRO orange fluorescence; percent of sucrose octasulfate shift, DMSO zero; activity (Tm shift, normalised), % at 9.99 µM; 1.5% of 340,000 active;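 active = mean Tm shift, scaled 0 neutral to 100 positive control, at about 1.3% or above, every replicate too, limit read from the data; inconclusive = no clear call, values can overlap the other calls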
Active calls of the source: *; u = inconclusive; x = not tested or not shown; ! = a repeat was not active. This is a sample that favours compounds with a hit; in the whole collection about 4.3% have one here.

SMILES | MITF TRPM1 HTS | esBAF inh | SMARCA2 activ | MLL AF4-AF9 inh | Wnt act | FGF22 binding
C[C@H]1CN([C@@H](C)CO)C(=O)c2ccccc2-c2ccccc2CO[C@@H]1CN(C)S(=O)(=O)c1ccc(C#N)cc1 | x | -4 | x | 0 | x | 0
CCOc1ccc(NC(=O)CN(C)C(=O)C2CC(=O)N(CCc3ccc(OC)c(OC)c3)C2)cc1OCC (stereo unspecified) | -2 | 9 | -2 | -1 | -2 | 6.3*
CCO[C@@H]1OC(C(=O)O)=C[C@H](C2CC2)[C@H]1CCCO | 2 | 5 | 3 | -2 | -1 | 44*
COc1ccc(Br)cc1/C=C/C(=O)NC(=S)Nc1ccc(Cl)c(C(=O)O)c1 | 10 | x | -1 | -2 | -1 | 0
CN1C(=O)c2cc(NC(=O)c3cccc(Cl)c3)ccc2OC[C@H]2O[C@@H](CC(=O)NC3CCCCC3)CC[C@H]21 | x | 14 | x | x | x | 1.4*
Nc1ccc2c(c1)C(=O)c1ccccc1-2 | x | 15 | -2 | 16 | 32* | 0
O=C(CN1CCCC1)Nc1ccc(F)cc1 | -7 | -4 | -7 | -7 | -4 | 43*
COc1ccc2c3c(n(C)c2c1)[C@@H](CO)N(C(C)=O)CC31CN(S(=O)(=O)c2ccccc2)C1 | x | x | x | 5 | x | 0
Nc1n[nH]c(N)c1N=Nc1cccc(C(F)(F)F)c1 | 33 | 51* | 0 | 0 | 2 | 0
CCOC(=O)c1c(C)[nH]c(C)c1C(=O)COC(=O)c1ccccc1O | 3 | x | -4 | x | x | x
Cc1csc(NC(=O)CSc2nnc(-c3ccoc3C)o2)n1 | x | 43* | 3 | x | 21 | x
Cc1ccc(C2=[N+]([O-])C(C)(C)N(O)C2(C)C)cc1 | -2 | x | -4 | -1 | -4 | 0
N#Cc1ccccc1OCc1nnc(-c2ccccc2Br)o1 | 159* | 55* | 2 | 2 | 29 | 0
COc1ccc(CCC(=O)Nc2ccc3c(c2)OCO3)cc1 | 8 | -3 | -2 | -3 | 0 | 0
O=C(Nc1ncc([N+](=O)[O-])s1)c1cccs1 | 19 | -9 | -3 | 5 | 42*! | 0
CCOCCCn1c(=N)c(S(=O)(=O)c2ccccc2)cc2c(=O)n3cc(C)ccc3nc21 | 13 | -2 | -2 | 26* | -4 | 0
Cc1ccsc1/C=N/Nc1ccc(F)cc1F | 95* | x | 3 | 16 | 10 | 0
CN1C(=O)c2cc(NC(=O)c3ccc(C#N)cc3)ccc2OC[C@H]2O[C@@H](CC(=O)Nc3cc(F)ccc3F)CC[C@@H]21 | x | 6 | x | -3 | x | x
Cn1cncc1C#Cc1ccc2c(=O)c3ccccc3oc2c1 | 68 | u | 4 | 3 | 44* | 0
CCCCCCC#Cc1cncc(C(=O)NNC(=O)Nc2cc(Cl)cc(Cl)c2)c1 | x | x | -6 | -3 | 42* | 0
Cc1cc(C(=O)COc2ccc(C#N)cc2)c(C)n1CC1CCCO1 (stereo unspecified) | x | 22 | 3 | 9 | -5 | 43*
CCN(CC)S(=O)(=O)c1ccc2oc(Nc3ccc(OC)cc3OC)nc2c1 | -1 | 8 | -4 | 2 | -2 | 0
Cc1cc([N+](=O)[O-])nn1CCC(=O)Nc1nccs1 | 11 | x | -5 | -9 | -12 | 43*
O=C(Nc1ccc(C(F)(F)F)cc1)N[C@@H]1C=C[C@@H](CC(=O)N2CCCCC2)O[C@@H]1CO | x | 1 | x | -4 | x | 0
C[C@H]1CN([C@@H](C)CO)C(=O)Cc2cc(NS(=O)(=O)c3ccccc3)ccc2O[C@H]1CN(C)S(=O)(=O)c1ccc(Cl)cc1 | x | 1 | x | x | x | 0
SMILES | MITF TRPM1 HTS | esBAF inh | SMARCA2 activ | MLL AF4-AF9 inh | Wnt act | FGF22 binding
COc1ccccc1C(=O)O/N=C(\N)c1ccc(Cl)cc1 | 38 | 52* | 6 | x | -4 | x
Cc1ccc(C2OCC3(CO2)COC(c2ccc(C)cc2)OC3)cc1 (stereo unspecified) | 0 | x | -3 | 4 | -1 | 0
Cc1cc(-c2ccco2)n(-c2ccccc2)n1 | -2 | x | 0 | x | 9 | x
CCCNC(=O)[C@H]1[C@H](CO)[C@H]2Cn3c(ccc(-c4ccccc4)c3=O)[C@H]2N1CC | x | 3 | x | -2 | x | 0
Cc1cc(-c2nc3cc(F)ccc3s2)ccc1N | 8 | x | -2 | -4 | 60* | 0
O=C(NCc1ccc(F)cc1)c1cnc2sccn2c1=O | 9 | -8 | 0 | 7 | -4 | 0
CNC(=O)C[C@H]1CC[C@H]2[C@@H](COc3ccc(NC(=O)Nc4ccc(Cl)cc4)cc3C(=O)N2C)O1 | x | -4 | x | -1 | x | 0
Cc1ccc(C)c(NC(=O)c2cc3ccccc3o2)c1 | x | 74* | 2 | -4 | 3 | 0

High-throughput results from PubChem BioAssay.
